# Test results reported in the supplement of paper PMC5919970.
# Counter-ions that a name gives are not always drawn. In all, about 2,000 compounds were measured (“fractional viability relative to vehicle”: median about 0.91, lowest 2% from about 0.045 on). Only a selection was taken, and the lowest values are over-represented in it overall.
# System: TYKNU
# Assay: fractional viability relative to vehicle; TYKNU is a high-grade serous ovarian cancer line; higher = less growth inhibition
# Conditions: 72 h
# Procedure, shortened: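 TYKNU control cells or lentiCRISPRv2 knockout derivatives were seeded at 500 cells per well into drug-stamped 384-well plates holding a ~2100-compound library at 2 or 10 μM, in duplicate. Cells were grown at 37 °C in 5% CO2 in RPMI 1640 with 10% FBS, and drug treatment lasted 72 h. Viability was read by Cell Titer Glo luminescence. Duplicate treatment wells were averaged and normalised to duplicate control wells from the same plate position.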
# [1] = 2uM, genotype: DNM1L knockout (sgDNM1L #1)
# [2] = 2uM, genotype: sgCTRLA1 (non-targeting control)
# [3] = 10uM, genotype: DNM1L knockout (sgDNM1L #1)
# [4] = 10uM, genotype: sgCTRLA1 (non-targeting control)
Structure (SMILES),fractional viability [1],fractional viability [2],fractional viability [3],fractional viability [4]
C/C=C1/[C@H](O[C@@H]2O[C@H](CO)[C@@H](O)[C@H](O)[C@H]2O)OC=C(C(=O)OC)[C@H]1CC(=O)OCCc1ccc(O)c(O)c1 [Oleuropein],0.773,0.978,0.843,0.774
CC[C@H](C)C[C@H](C)CCCCCCCCC(=O)N[C@H]1C[C@@H](O)[C@@H](NCCN)NC(=O)[C@@H]2[C@@H](O)CCN2C(=O)[C@H]([C@H](O)CCN)NC(=O)[C@H]([C@H](O)[C@@H](O)c2ccc(O)cc2)NC(=O)[C@@H]2C[C@@H](O)CN2C(=O)[C@H]([C@@H](C)O)NC1=O [Caspofungin Acetate],0.98,1.17,0.637,1.01
Cc1ncc(Cl)cc1NCc1ccc(C(=O)N[C@@H](CC2CCCC2)C(=O)NC2CC2)s1,0.845,0.992,0.838,0.778
CCOc1ccc(Cc2cc([C@@H]3O[C@H](SC)[C@@H](O)[C@H](O)[C@H]3O)ccc2Cl)cc1 [Sotagliflozin (LX4211)],0.825,1.02,0.592,0.694
COC(=O)C[C@H](NC(=O)[C@H](C)NC(=O)[C@@H](NC(=O)OCc1ccccc1)C(C)C)C(=O)CF,0.89,1.14,0.837,1.1
CCOc1cc(N2CCC(O)CC2)ccc1Nc1ncc2c(n1)N(C)c1ccccc1C(=O)N2C,0.651,0.842,0.539,0.531
CNC(=O)c1ccccc1Nc1nc(Nc2ccc(N3CCOCC3)cc2OC)ncc1Cl,0.85,0.837,0.292,0.206
COc1cc(N2CCC(N)CC2)ccc1Nc1ncc(Cl)c(-c2c[nH]c3ccccc23)n1,0.359,0.386,0.0459,0.0363
CN(N=O)C(=O)NC1C(O)OC(CO)C(O)C1O (stereo not given) [Streptozotocin (STZ)],1.1,1.2,0.905,1.2
C/C(=N\NC(=O)c1cccc(S(=O)(=O)N2CCOCC2)c1)c1cc(Cl)ccc1O,0.348,0.356,0.242,0.136
COc1ccc(-c2cnc3c(-c4cccc5ncccc45)cnn3c2)cc1,1.18,1.28,1.1,1.2
COc1cc(-c2cc(-c3ccc(N4CCNCC4)cc3)cnc2C)cc(OC)c1OC,0.714,1.02,0.834,0.772
c1cc(-c2cnn3cc(-c4ccc(N5CCNCC5)cc4)cnc23)c2cccnc2c1,0.0431,0.069,0.0409,0.021
CNC(=O)c1cccc(-c2ccc3c(N4CCOC[C@@H]4C)nc(N4CCOC[C@@H]4C)nc3n2)c1,0.277,0.218,0.201,0.237
CCCCCCCc1ccc(CCc2cccc(O)c2C(=O)O)cc1,0.825,1.04,0.896,0.765
CCCCCCCCc1ccc(CCC(N)(CO)CO)cc1 [Fingolimod (FTY720) HCl],0.722,1.02,0.0372,0.0418
CCCCCCCCCCCCc1ccc(S(=O)(=O)Nc2nncs2)cc1,0.997,1.07,0.843,0.966
CCCCc1nc2cc(/C=C/C(=O)NO)ccc2n1CCN(CC)CC [Pracinostat (SB939)],0.146,0.22,0.0823,0.0879
O=C1NC(=O)/C(=C/c2ccc3nccc(-c4ccncc4)c3c2)S1,0.556,0.7,0.21,0.219
CCCCCCCCCCCC[N+](C)(C)CCOc1ccccc1 [Domiphen Bromide],0.558,0.882,0.0673,0.0826

Structure (SMILES),fractional viability [1],fractional viability [2],fractional viability [3],fractional viability [4]
CCCCCCCCCCCCCCCCO [1-Hexadecanol],0.833,1.09,0.879,1.1
CCCCCCCCCCCCCCCC[N+](C)(C)C [Cetrimonium Bromide (CTAB)],0.311,0.295,0.0593,0.0171
COc1ccc(-n2c(SCCCN3C(=O)c4cccc5cccc(c45)C3=O)nnc2-c2ccncc2)cc1,0.722,0.945,0.895,0.738
Nc1nccc(Oc2ccc(NC(=O)c3c[nH]cc(-c4ccc(F)cc4)c3=O)cc2F)c1Cl,1.09,1.05,0.598,0.808
CC1(C)CCC2=C(O1)c1ccccc1C(=O)C2=O [Beta-Lapachone],0.128,0.0912,0.0219,0.023
CC1=CC(=O)c2ccccc2C1=O [Menadione],0.872,1.1,0.952,0.951
N#C/C(=C(/N)Sc1ccc(N)cc1)c1ccccc1C(F)(F)F,0.881,0.905,0.626,0.785
OC[C@H]1O[C@@H](c2ccc(Cl)c(Cc3ccc(O[C@H]4CCOC4)cc3)c2)[C@H](O)[C@@H](O)[C@@H]1O,0.8,1.06,0.788,0.819
Oc1cc2c(cc1O)[C@@H]1c3ccc(O)c(O)c3OC[C@]1(O)C2 [Hematoxylin],0.878,1.11,0.861,0.977
CCOC(=O)[C@H](CCc1ccccc1)N[C@H]1CS[C@H](c2cccs2)CN(CC(=O)O)C1=O [Temocapril HCl],0.889,1.23,0.83,1.04
CC(C)c1cc(-c2n[nH]c(=O)n2-c2ccc3c(ccn3C)c2)c(O)cc1O [Ganetespib (STA-9090)],0.299,0.204,0.248,0.206
CN(C)S(=O)(=O)c1ccc2c(c1)/C(=C/c1cc3c([nH]1)CCCC3)C(=O)N2,0.562,0.815,0.234,0.264
Cc1[nH]c(/C=C2\C(=O)Nc3ccc(S(=O)(=O)Cc4c(Cl)cccc4Cl)cc32)c(C)c1C(=O)N1CCC[C@@H]1CN1CCCC1,0.317,0.279,0.0474,0.0167
Cc1[nH]c(/C=C2\C(=O)Nc3ccc(S(=O)(=O)N(C)c4cccc(Cl)c4)cc32)c(C)c1C(=O)N1CCN(C)CC1,1.02,0.999,0.152,0.189
CCOC(=O)c1ccc(NC(=O)O[C@H]2[C@H](OC(=O)Nc3ccc4c(c3)OCO4)[C@@H](OC(=O)Nc3ccc4c(c3)OCO4)[C@@H](OC)O[C@@H]2CO)cc1,0.821,1.04,0.616,0.615
CCCCCCCCC/C(=C\C1=C(C)C(=O)C(OC)=C(OC)C1=O)C(=O)O,0.847,0.878,0.855,0.701
Cc1ccc(-n2sc(=O)n(Cc3ccc(F)cc3)c2=O)cc1,0.995,1.11,0.469,0.618
Cn1sc(=O)n(Cc2ccccc2)c1=O,0.797,0.735,0.0256,0.00748
O=C(NC[C@H](O)CN1CCc2ccccc2C1)c1cc(NC2COC2)ncn1,0.764,0.899,0.604,0.662
Nc1ccc(-c2ccc3ncc4ccc(=O)n(-c5cccc(C(F)(F)F)c5)c4c3c2)cn1 [Torin 2],0.125,0.114,0.114,0.0945

Structure (SMILES),fractional viability [1],fractional viability [2],fractional viability [3],fractional viability [4]
COc1ccc(-c2ccc3ncc4c(c3c2)n(-c2ccc(N3CCNCC3)c(C(F)(F)F)c2)c(=O)n4C)cn1,0.0297,0.0315,0.0158,0.0115
O=C(Nc1ccc(OC(F)(F)F)cc1)c1sccc1NCc1ccnc2ccccc12,0.926,0.906,0.215,0.181
CN1CCN(c2c(F)cc3c(=O)c(C(=O)O)cn4c3c2OCN4C)CC1 [Marbofloxacin],1.13,1.21,0.971,1.01
Cc1c(C(=O)NN2CCCCC2)nn(-c2ccc(Cl)cc2Cl)c1-c1ccc(Cl)cc1 [Rimonabant],1.11,1.01,0.575,0.753
CNC(=O)c1ccc(Nc2ncc(C(F)(F)F)c(NCc3nccnc3N(C)S(C)(=O)=O)n2)cc1,0.702,0.772,0.213,0.179
CC(C)(O)c1ccccc1CC[C@@H](SCC1(CC(=O)O)CC1)c1cccc(/C=C/c2ccc3ccc(Cl)cc3n2)c1 [Montelukast Sodium],0.809,1.13,0.762,1.05
CN(C)Cc1cccc(N/C(=C2\C(=O)Nc3cc(C(N)=O)ccc32)c2ccccc2)c1,1.01,0.992,1.05,0.912
COC(=O)c1ccc2c(c1)NC(=O)/C2=C(\Nc1ccc(N(C)C(=O)CN2CCN(C)CC2)cc1)c1ccccc1 [Nintedanib (BIBF 1120)],0.903,0.889,0.152,0.147
CCS(=O)(=O)Nc1ccc2c(c1)/C(=C(/Nc1ccc(CN3CCCCC3)cc1)c1ccccc1)C(=O)N2 [Hesperadin],0.316,0.329,0.0548,0.0381
CC#CCn1c(N2CCC[C@@H](N)C2)nc2c1c(=O)n(Cc1nc(C)c3ccccc3n1)c(=O)n2C [Linagliptin],1.22,1.14,0.918,0.986
NC(=O)c1cn(Cc2c(F)cccc2F)nn1 [Rufinamide],0.992,1.08,1.07,1.04
Cc1cc(C)nc(NS(=O)(=O)c2ccc(NC(=S)NC(=O)COc3ccc(Br)cc3Cl)cc2)n1,1.05,1.04,0.706,1.08
CN1CCN(c2ccc(Nc3cc(-c4cccc(-n5ccc6cc(C7CC7)cc(F)c6c5=O)c4CO)cn(C)c3=O)nc2)CC1,0.836,0.97,0.114,0.182
CCOC(=O)[C@@H](N)Cc1ccc(-c2cc(O[C@H](c3ccc(Cl)cc3-n3ccc(C)n3)C(F)(F)F)nc(N)n2)cc1 [Telotristat Etiprate (LX 1606 Hippurate)],0.777,1.1,0.0468,0.12
CC(C)C[C@H](NC(=O)[C@H](CCc1ccccc1)NC(=O)CN1CCOCC1)C(=O)N[C@@H](Cc1ccccc1)C(=O)N[C@@H](CC(C)C)C(=O)[C@@]1(C)CO1 [Carfilzomib (PR-171)],0.0773,0.0587,0.0559,0.057
COC[C@H](NC(=O)c1cnc(C)s1)C(=O)N[C@@H](COC)C(=O)N[C@@H](Cc1ccccc1)C(=O)[C@@]1(C)CO1 [Oprozomib (ONX 0912)],0.0658,0.0656,0.055,0.0445
CC(C)C[C@H](NC(=O)[C@H](Cc1ccccc1)NC(=O)c1cnccn1)B(O)O [Bortezomib (PS-341)],0.1,0.0838,0.101,0.0762
COC(=O)[C@H](Cc1ccccc1)NC(=O)[C@@H](N)CC(=O)O [Aspartame],1.02,1.15,0.941,0.985
CC(NC(=O)C(Cc1ccccc1)NC(=O)OCc1ccccc1)C(=O)CF (stereo not given),0.85,0.869,0.793,0.606
COc1ccc(C[C@H](NC(=O)[C@H](C)NC(=O)CN2CCOCC2)C(=O)N[C@@H](Cc2ccccc2)C(=O)[C@@]2(C)CO2)cc1,0.0589,0.0514,0.0565,0.0416
